Results reported in PubChem BioAssay.
Several values for one entry are separate records, joined by “and”; a condition that tells them apart may be missing. Equal values may be shown once. Activity calls are given as the source filed them. Rule as the data show it, unless noted: active = inhibition above about 80%; inactive = the rest.

Experiments:
[1] = growth inhibition, single agent or in combination, cell-based, chromothripsis tumors, cisplatin or BGB combos (AID 1671449); conditions: LFS_MB_P medulloblastoma cells;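 also: cells exposed for 96 hours; 0% = vehicle DMSO and 100% = killing by high DMSO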
[2] = growth inhibition, single agent and combos, cell-based, chromothripsis tumors, cisplatin or BGB combos (AID 1671450); conditions: HDN33 neuroblastoma cells, stronger effect = higher value;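 also: cells exposed to compound for four days; 0% = vehicle DMSO and 100% = cell killing by high DMSO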
[3] = growth inhibition, single agents and combos, ICB984, cell-based, cisplatin or BGB combos, synergistic combos for chromothripsis tumors (AID 1671451; call rule not given here;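 also: cells exposed for 96 hours before readout; 0% = vehicle DMSO and 100% = killing by high DMSO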); conditions: ICB984 medulloblastoma cells, drug combinations, stronger effect = higher value
[4] = growth inhibition, single agents and combos, LFS_MB_1R, cell-based, cisplatin or BGB combos, synergistic combos for chromothripsis tumors (AID 1671452); conditions: LFS_MB_1R medulloblastoma cells, stronger effect = higher value;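 also: cells exposed for 96 hours before readout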
[5] = growth inhibition, single agents and combos, HTB85, cell-based, BGB or cisplatin IC20 combos, synergistic combos for chromothripsis tumors (AID 1671453); conditions: HTB85 osteosarcoma cells, drug combinations, stronger effect = higher value;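 also: cells exposed for 96 hours before readout; 0% = vehicle DMSO and 100% = high DMSO killing control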
[6] = growth inhibition, single agents and combos, CRL2098, cell-based, BGB or cisplatin IC20 combos, synergistic combos for chromothripsis tumors (AID 1671454); conditions: CRL2098 osteosarcoma cells, drug combinations, stronger effect = higher value;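 also: cells exposed for 96 h before readout; 0% = vehicle DMSO and 100% = killing by high DMSO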
[7] = growth inhibition, single agents and combos, HD-MB03, cell-based, BGB or cisplatin IC20 combos, synergistic combos for chromothripsis tumors (AID 1671455; in the data active = inhibition above about 83%;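 also: 0% = vehicle DMSO and 100% = high DMSO as cytotoxic control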); conditions: HD-MB03 medulloblastoma cells, stronger effect = higher value
[8] = growth inhibition, single agents and combos, UWB1.289, cell-based, BGB or cisplatin combos, synergistic combos for chromothripsis tumors (AID 1671456); conditions: UWB1.289 ovarian carcinoma cells, stronger effect = higher value;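 also: cells exposed to compound for four days; 0% = vehicle DMSO and 100% = killing by high DMSO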
[9] = growth inhibition, single agents and combos, LFS_MB_2R, cell-based, cisplatin combos, synergistic combos for chromothripsis tumors (AID 1671457); conditions: LFS_MB_2R medulloblastoma cells, stronger effect = higher value;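 also: cells exposed to compound for four days before readout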
[10] = growth inhibition, MDA-MB-436, cell-based, BGB or cisplatin combos, synergistic combos for chromothripsis tumors (AID 1671458; call rule not given here;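 also: cells exposed for 96 hours; 0% = vehicle DMSO and 100% = killing by high DMSO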); conditions: MDA-MB-436 breast carcinoma growth inhibition, drug combinations, stronger effect = higher value
[11] = UWB1.289_BRCA1 ovarian cancer growth, cell-based, BGB or cisplatin combinations (AID 1671459); conditions: UWB1.289 BRCA1 ovarian carcinoma, drug combinations, stronger effect = higher value
[12] = drug combination toxicity in non-malignant astrocytes – cell-based, BGB or cisplatin IC20 combos, cytotoxicity control for chromothriptic childhood tumor combination screen (AID 1671460); conditions: Human astrocytes, viability inhibition, drug combinations, at 0.5 µM, stronger effect = higher value;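 also: cells exposed to compounds for 96 hours before viability readout; 0% = vehicle and 100% = killing control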
[13] = BT084 cell growth, single and combined drugs, ICGC_MB145, cisplatin and BGB IC40 combos (AID 1671461); conditions: BT084 medulloblastoma cells, drug combinations, stronger effect = higher value;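 also: cells exposed to drugs for 96 hours; 0% = vehicle DMSO and 100% = high DMSO full killing control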
[14] = RCMB18 cell growth, single agent and combined, cisplatin and BGB IC40 combos (AID 1671462); conditions: RCMB18 medulloblastoma cells, stronger effect = higher value;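 also: cells exposed to compound for four days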
[15] = CRL1545 cell growth, single agent and combined, cisplatin and BGB IC20 combos (AID 1671464); conditions: CRL1545 osteosarcoma cells, stronger effect = higher value;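 also: cells exposed to compound for 96 hours before readout; 0% = vehicle DMSO and 100% = high DMSO killing control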
[16] = at 0.5 µM, stronger effect = higher value
[17] = measured here: combination with BGB IC20, at 0.005 µM
[18] = measured here: combination with BGB IC40, at 0.005 µM
[19] = measured here: combination with BGB IC40, at 0.05 µM
[20] = measured here: combination with cisplatin, at 0.5 µM, stronger effect = higher value
[21] = measured here: combination with cisplatin, at 5 µM, stronger effect = higher value
[22] = measured here: with BGB IC20 combination, at 0.5 µM
[23] = measured here: with cisplatin IC20 combination, at 0.5 µM
[24] = measured here: 5 uM single agent, at 5 µM
[25] = measured here: combination with cisplatin, at 0.5 µM
[26] = measured here: combination with cisplatin, at 5 µM
[27] = measured here: with BGB IC20, at 0.5 µM
[28] = measured here: with BGB IC20, at 5 µM
[29] = measured here: with cisplatin IC20, at 0.5 µM
[30] = measured here: with cisplatin IC20, at 5 µM
[31] = measured here: combination with BGB at IC20, at 0.5 µM
[32] = measured here: combination with cisplatin at IC20, at 0.5 µM
[33] = measured here: combo with BGB at IC20, at 0.5 µM
[34] = measured here: combo with cisplatin at IC20, at 0.5 µM
[35] = measured here: inhibition with BGB combination, at 0.05 µM
[36] = measured here: inhibition with cisplatin combination, at 0.05 µM
[37] = measured here: BGB combination, at 0.5 µM
[38] = measured here: BGB combination, at 5 µM
[39] = measured here: cisplatin combination, at 0.5 µM
[40] = measured here: cisplatin combination, at 5 µM
[41] = BGB combination, concentration series, at 5 µM
[42] = cisplatin combination, concentration series, at 5 µM
[43] = measured here: combo with BGB IC20
[44] = measured here: combo with cisplatin IC20
[45] = cisplatin combination, at 0.5 µM
[46] = measured here: BGB IC40 combination 0.05 uM, at 0.05 µM
[47] = measured here: BGB IC40 combination, at 0.05 µM

With `CC(C)C(=O)SCCCCCCC(=O)Nc1nc(-c2ccccc2)cs1` the inhibition [1, 16] was -25.8% (inactive), the inhibition [1, 17] was -14.6% and the inhibition [1, 18] was -57.5%. The inhibition [1, 19] was -33.9%, the inhibition [1, 20] was -38.9% and the inhibition [1, 21] was 85.2%. For the same compound, the inhibition ([2]; BGB combo, at 5 µM) was 48.9%, the inhibition ([2]; at 0.5 µM) was 6.91% (inactive) and the inhibition ([2]; cisplatin combo, at 5 µM) was 45.1%. For the same compound, the inhibition [2, 22] was 1.56%, the inhibition [2, 23] was 14.6% and the inhibition ([2]; single agent, at 5 µM) was 57.6%. For the same compound, the inhibition ([3]; BGB IC20 combo, at 0.005 µM) was 16.1%, the inhibition ([3]; BGB IC40 combo, at 0.005 µM) was -25.2% and the inhibition ([3]; BGB IC40 combo, at 0.05 µM) was 31.3%. For the same compound, the inhibition ([3]; at 0.5 µM) was -31.1% (inactive), the inhibition ([3]; cisplatin combo, at 0.05 µM) was 28% and the inhibition ([3]; cisplatin combo, at 0.5 µM) was -33.4%. The inhibition ([3]; cisplatin combo, at 5 µM) was -7.7%, the inhibition [3, 24] was 4.47% and the inhibition ([4]; at 0.5 µM) was -22% (inactive). The inhibition [4, 19] was -72.1%, the inhibition [4, 25] was -44.8% and the inhibition [4, 26] was 68.5%. For the same compound, the inhibition ([5]; at 0.5 µM) was -4.36% (inactive), the inhibition [5, 27] was 2.11% and the inhibition [5, 28] was 19%. For the same compound, the inhibition [5, 29] was -21.4%, the inhibition [5, 30] was 38.3% and the inhibition ([5]; single agent, at 5 µM) was 22.2%. The inhibition ([6]; at 0.5 µM) was -30.2% (inactive), the inhibition [6, 31] was -44.3% and the inhibition [6, 32] was -19.3%. For the same compound, the inhibition ([7]; at 0.5 µM) was 4.11% (inactive), the inhibition [7, 33] was 5.74% and the inhibition [7, 34] was 11.7%. The inhibition ([8]; at 0.5 µM) was 5.55% (inactive), the inhibition [8, 35] was -30.6% and the inhibition [8, 36] was -3.57%. For the same compound, the inhibition ([9]; at 0.5 µM) was -13.4% (inactive), the inhibition [9, 25] was -25.2% and the inhibition [9, 26] was 54.7%. For the same compound, the inhibition ([10]; at 0.5 µM) was -7.93% (inactive), the inhibition [10, 37] was -9.46% and the inhibition [10, 38] was 10.2%. The inhibition [10, 39] was -23.5%, the inhibition [10, 40] was 18.2% and the inhibition [11, 41] was 37.8%. For the same compound, the inhibition ([11]; at 0.5 µM) was 9.48% (inactive), the inhibition [11, 42] was 66.2% and the inhibition [12] was 31.1% (inactive). For the same compound, the inhibition [12, 43] was 34.6%, the inhibition [12, 44] was 18.5% and the inhibition ([13]; at 0.5 µM) was -9.26% (inactive). For the same compound, the inhibition [13, 45] was -8.48%, the inhibition ([13]; cisplatin combination, at 5 µM) was 42.4% and the inhibition [13, 46] was -39.7%. For the same compound, the inhibition ([13]; single agent, at 5 µM) was 71.8%, the inhibition ([14]; at 0.5 µM) was -9.74% (inactive) and the inhibition ([14]; cisplatin combo, at 5 µM) was 41%. The inhibition [14, 47] was 12.2%, the inhibition [14, 25] was -9.58% and the inhibition ([14]; single agent, at 5 µM) was 36.3%. For the same compound, the inhibition ([15]; at 0.5 µM) was 33.1% (inactive), the inhibition [15, 22] was 24.9% and the inhibition [15, 23] was 36.2%. It also gave an inhibition ([15]; single agent, at 0.05 µM) of 0.931% and an inhibition ([15]; single agent, at 5 µM) of 46.6%.
In the case of `CC(=CC(=O)OCCCCCCCCC(=O)O)CC1OCC(CC2OC2C(C)C(C)O)C(O)C1O` (stereo unspecified), the inhibition [1, 16] is reported as -17% (inactive) and -23.9% (inactive), the inhibition [1, 17] is reported as -2.94% and -18.6% and the inhibition [1, 18] is reported as -25.4% and -12.1%. For the same compound, the inhibition [1, 19] was -14.3% and -15.6%, the inhibition [1, 20] was -17.5% and -24.1% and the inhibition [1, 21] was -33.1% and 1.08%. The inhibition ([2]; BGB combo, at 5 µM) was -14.8% and -17.7%, the inhibition ([2]; at 0.5 µM) was -9.45% (inactive) and -27.8% (inactive) and the inhibition ([2]; cisplatin combo, at 5 µM) was 6.33% and -11.4%. For the same compound, the inhibition [2, 22] was -8.51% and -26.5%, the inhibition [2, 23] was -15.9% and -22.8% and the inhibition ([2]; single agent, at 5 µM) was -7.18% and -31.8%. The inhibition ([3]; BGB IC20 combo, at 0.005 µM) was -1.97% and -19.7%, the inhibition ([3]; BGB IC40 combo, at 0.005 µM) was -39% and 3.24% and the inhibition ([3]; BGB IC40 combo, at 0.05 µM) was -33.4% and -9.88%. The inhibition ([3]; at 0.5 µM) was -17% (inactive) and -12.7% (inactive), the inhibition ([3]; cisplatin combo, at 0.05 µM) was -38.6% and -12.9% and the inhibition ([3]; cisplatin combo, at 0.5 µM) was -14.9% and -15.5%. For the same compound, the inhibition ([3]; cisplatin combo, at 5 µM) was -35% and -37.3%, the inhibition [3, 24] was -25.3% and -26.1% and the inhibition ([4]; at 0.5 µM) was -33.1% (inactive) and -17.5% (inactive). For the same compound, the inhibition [4, 19] was -28.7% and -19%, the inhibition [4, 25] was -76% and -15.9% and the inhibition [4, 26] was -33.5% and -12.5%. The inhibition ([5]; at 0.5 µM) was -4.51% (inactive) and -3.63% (inactive), the inhibition [5, 27] was -6.68% and -16.9% and the inhibition [5, 28] was 0.575% and -34.3%. The inhibition [5, 29] was -18.6% and 8%, the inhibition [5, 30] was -13.7% and -38.9% and the inhibition ([5]; single agent, at 5 µM) was 1.75% and -9.62%. The inhibition ([6]; at 0.5 µM) was -26.3% (inactive) and -42.8% (inactive), the inhibition [6, 31] was -3.72% and -29.5% and the inhibition [6, 32] was -3.83% and -44%. The inhibition ([7]; at 0.5 µM) was -5.45% (inactive) and -14.3% (inactive), the inhibition [7, 33] was -13% and -2.83% and the inhibition [7, 34] was -4.76% and -27.9%. The inhibition ([8]; at 0.5 µM) was -10.9% (inactive) and -9.1% (inactive), the inhibition [8, 35] was -7.06% and -24.4% and the inhibition [8, 36] was -16.6% and -1.73%. The inhibition ([9]; at 0.5 µM) was -29.1% (inactive) and -8.5% (inactive), the inhibition [9, 25] was -31.2% and -4.9% and the inhibition [9, 26] was -23.6% and -39.7%. For the same compound, the inhibition ([10]; at 0.5 µM) was -14.5% (inactive) and -24.2% (inactive), the inhibition [10, 37] was -14.9% and -16% and the inhibition [10, 38] was -17.5% and -14.8%. For the same compound, the inhibition [10, 39] was -18.1% and -43.4%, the inhibition [10, 40] was -22.7% and -18.3% and the inhibition [11, 41] was 0.308% and -20.1%. The inhibition ([11]; at 0.5 µM) was -2.59% (inactive) and -13% (inactive), the inhibition [11, 42] was 9.16% and -8.98% and the inhibition [12] was 9.62% (inactive) and -5.3% (inactive). The inhibition [12, 43] was 10.3% and 3.21%, the inhibition [12, 44] was 3.29% and -21.1% and the inhibition ([13]; at 0.5 µM) was -23.1% (inactive) and -16.1% (inactive). For the same compound, the inhibition [13, 45] was -23.9% and -16.7%, the inhibition ([13]; cisplatin combination, at 5 µM) was -18.9% and -3.71% and the inhibition [13, 46] was -21.3% and 12.3%. For the same compound, the inhibition ([13]; single agent, at 5 µM) was -11.4% and -22.4%, the inhibition ([14]; at 0.5 µM) was -6.07% (inactive) and -7.9% (inactive) and the inhibition ([14]; cisplatin combo, at 5 µM) was -30.1% and -5.18%. For the same compound, the inhibition [14, 47] was 6.38% and -10.7%, the inhibition [14, 25] was 18.9% and -20.9% and the inhibition ([14]; single agent, at 5 µM) was -45.8% and -19.9%. The inhibition ([15]; at 0.5 µM) was -2.77% (inactive) and -21.4% (inactive), the inhibition [15, 22] was -13.1% and -9.57% and the inhibition [15, 23] was 2.38% and -30.2%. For the same compound, the inhibition ([15]; single agent, at 0.05 µM) was 22.2% and -47.2% and the inhibition ([15]; single agent, at 5 µM) was 3.87% and -28.5%.
